Assay [1] is described as follows: qHTS assay to identify small molecule agonists of the hypoxia (HIF-1) signaling pathway - cell viability counter screen (AID 1224844; calls by dose curve; note: nearly all actives have a fitted effect of over 50% in size). In short, it runs like this: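 Cytotoxicity measured by CellTiter-Glo ATP luminescence in the wells also read for beta-lactamase signal. Cells were HRE-bla ME-180 (2,000/well, 0.5% dialyzed FBS), exposed to compounds for 17 h at 37C.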

Assay [2] is described as follows: qHTS assay to identify small molecule agonists of H2AX (AID 1224845; active = well fitted activation curve with a large enough effect in the signal ratio in the repeat runs, not every such curve was filed as active; the % refers to the signal ratio). In short, it runs like this:
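Wild-type CHO-K1 cells plated overnight, then exposed 3 hr at 37C to compounds at 15 concentrations (0.76% DMSO). Lysed, then HTRF anti-pH2AX(S139)-cryptate/anti-H2AX-d2 detection after 24 hr at room temperature; emissions 665 and 620 nm.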
(In general: Quantitative high-throughput screening tests each substance at several concentrations.)

A short description of assay [3]: qHTS assay to identify small molecule agonists of the hypoxia (HIF-1) signaling pathway (AID 1224846; active = well fitted activation curve with a large enough effect in the signal ratio in the repeat runs, not every such curve was filed as active; the % refers to the signal ratio). In a few lines:
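Compounds added to ME-180 cells carrying hypoxia-response-element beta-lactamase reporter (0.5% dialyzed FBS, 5 h preplating), 17 h at 37C; agonist activity detected by CCF4-AM B/G FRET read-out.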

Assay [4] is described as follows: qHTS assay to identify small molecule agonists of H2AX - cell viability counter screen (AID 1224847; calls by dose curve; note: top concentration of the series differs between compounds; nearly all actives have a fitted effect of over 30% in size). In a few lines:
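Cytotoxicity counter screen in wild-type CHO-K1 cells: a 3 hr compound treatment at 37C across 15 concentrations, followed by CellTiter-Glo luminescence to gauge viable cells.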

Assay [5] can be described thus: qHTS assay to identify small molecule antagonists of the estrogen related receptor (ERR) signaling pathway from Tox21 library (AID 1224848). Note: nearly all actives have a fitted effect of over 50% in size. Note: potency is the fitted concentration of half-maximal effect. In a few lines: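 Tox21 10K compounds in DMSO tested for ERR pathway antagonism in NTP's ERR cell line; 18 h, 37 C exposure; ONE-Glo luminescence.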
Assay [6] in a line: qHTS assay to identify small molecule agonists of the estrogen related receptor (ERR) signaling pathway from Tox21 library (AID 1224849; calls by dose curve; note: nearly all actives have a fitted effect of over 15% in size). To be noted: ERR reporter cell line, ONE-Glo luciferase, 18 h. In short, it runs like this:
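Luminescent agonist read-out (One-Glo, 30-minute room-temperature incubation) following 18-hour compound treatment at 37 C of the ERR cell line, which had been plated 6 hours before dosing.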

Assay [7] is described as follows: qHTS RealTime-Glo MT Cell Viability Assay in HepG2 cells - 24 hour (AID 1224867). Note: nearly all actives have a fitted effect of over 50% in size. In short, it runs like this:
(§1)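 HepG2 cells were seeded at 600 cells/well together with NanoLuc luciferase and a cell-permeant prosubstrate, preincubated 5 h at 37 C/5% CO2, then pin-dosed with compounds in DMSO. Nonlytic luminescence from viable cells was read at each time point.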

Assay [8] in a line: qHTS RealTime-Glo MT Cell Viability Assay in HEK293 cells - 32 hour (AID 1224868). Note: top concentration of the series differs between compounds; nearly all actives have a fitted effect of over 50% in size. In short, it runs like this:
(§2)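 HEK293 cells were seeded at 600 cells/well together with NanoLuc luciferase and cell-permeant prosubstrate, preincubated 5 h at 37 C/5% CO2, then given compound in DMSO by pintool. Luminescence from viable-cell prosubstrate reduction was read repeatedly over 40 h.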

Assay [9] in a line: A CellTox Green Cytotoxicity Assay to monitor cytotoxicity in HEK293 cells - 0 hour (AID 1224869). Note: nearly all actives have a fitted effect of over 50% in size. In short, it runs like this:
(§3)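 Fluorescence from a DNA-binding dye excluded by viable cells was measured repeatedly in the same HEK293 wells (600 cells/well) during continuous compound exposure at 37 C. Each assay gives one read point: 0, 8, 16, 24, 32 or 40 h.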

Assay [10] is described as follows: qHTS RealTime-Glo MT Cell Viability Assay in HepG2 cells - 40 hour (AID 1224870). Note: nearly all actives have a fitted effect of over 50% in size. In short, it runs like this:
(§4)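 HepG2 cells mixed with RealTime-Glo MT reagents (NanoLuc plus cell-permeant prosubstrate) were seeded at 600 cells/well, incubated 5 h at 37 C/5% CO2, then pinned with compounds in DMSO; nonlytic luminescence tracked viability during 40 h treatment.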

A short description of assay [11]: A CellTox Green Cytotoxicity Assay to monitor cytotoxicity in HEK293 cells - 40 hour (AID 1224871). Note: nearly all actives have a fitted effect of over 45% in size. In short, it runs like this:
as §3

Assay [12] can be described thus: qHTS RealTime-Glo MT Cell Viability Assay in HEK293 cells - 16 hour (AID 1224872). In short, it runs like this: as §2
The nature of assay [13]: qHTS RealTime-Glo MT Cell Viability Assay in HepG2 cells - 8 hour (AID 1224873). Note: nearly all actives have a fitted effect of over 55% in size. In short, it runs like this:
as §4

A short description of assay [14]: qHTS RealTime-Glo MT Cell Viability Assay in HEK293 cells - 40 hour (AID 1224874). Note: nearly all actives have a fitted effect of over 50% in size. The following applies: RealTime-Glo luminescence; max response: stronger effect = lower value. In a few lines: (§5)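 Luminescence, which tracks viable cell number through reduction of the prosubstrate to a NanoLuc substrate, was read over continuous 37 C culture. Cells (600/well) were premixed with reagent and rested 5 h before 23 nL of compound in DMSO was pinned.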

The nature of assay [15]: A CellTox Green Cytotoxicity Assay to monitor cytotoxicity in HEK293 cells - 24 hour (AID 1224875). Note: nearly all actives have a fitted effect of over 45% in size. In short, it runs like this: as §3
The nature of assay [16]: A CellTox Green Cytotoxicity Assay to monitor cytotoxicity in HepG2 cells - 16 hour (AID 1224876). Note: nearly all actives have a fitted effect of over 45% in size. Note: potency is the fitted concentration of half-maximal effect. In short, it runs like this: (§6)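 Real-time cytotoxicity: fluorescence of a cell-impermeant cyanine dye binding DNA of dead HepG2 cells, measured repeatedly (0–40 h) during compound exposure at 37 C. Cells seeded 600/well with reagent, dosed after 5 h.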
The nature of assay [17]: qHTS RealTime-Glo MT Cell Viability Assay in HepG2 cells - 32 hour (AID 1224877). Note: nearly all actives have a fitted effect of over 55% in size. In short, it runs like this:
as §1

Assay [18] is described as follows: A CellTox Green Cytotoxicity Assay to monitor cytotoxicity in HepG2 cells - 24 hour (AID 1224878). Note: nearly all actives have a fitted effect of over 45% in size. Note: potency is the fitted concentration of half-maximal effect. In a few lines:
as §6

Assay [19] is described as follows: A CellTox Green Cytotoxicity Assay to monitor cytotoxicity in HepG2 cells - 40 hour (AID 1224879). Note: nearly all actives have a fitted effect of over 40% in size. In a few lines:
as §6

A short description of assay [20]: qHTS RealTime-Glo MT Cell Viability Assay in HEK293 cells - 0 hour (AID 1224880). In a few lines:
as §5

Data on six compounds can be found in PubChem BioAssay (Tox21).

Values joined by “and” are separate entries in the source; they are usually repeats but may differ in a detail not shown here. Equal values may be shown once. Results filed as inconclusive are left out. The source holds several records for some structures; these can differ, active in one and inactive in another. Active and inactive are the calls of the source. Unless noted, calls come from the whole dose curve; as a rule, active = well fitted curve in the direction sought with a large enough effect in the repeat runs; inconclusive = weak or mixed curves; inactive = no such curve, though single readings can be large; an effect the other way counts as inactive or inconclusive.
% is set by controls: 0 for no effect and ±100 for the full control effect.

As for `O=C1CCCO1`, the Potency result in assay [1], in assay [2], in assay [4], in assay [5], in assay [7] and in [8] was “inactive” in each case. Further, the Potency entry in [9], in assay [10], in assay [11], in [12], in assay [13] and in [15] was “inactive” throughout. The Potency entry in assay [16], in [17], in assay [18], in [19] and in assay [20] was “inactive” each time. Besides, the result in assay [3] was inactive. Besides, in assay [6] (at 92.4 µM (top of the series)), the activity change, positive = activation was 3.83% (inactive) and -0.0508% (inactive). Also, the max response in assay [14] is 17.8% (inactive) and -9.6% (inactive).

Turning to `O=C(O)c1nn(Cc2ccc(Cl)cc2Cl)c2ccccc12`, the Potency result in assay [1], in [2], in assay [4], in assay [5], in assay [7] and in [8] was “inactive” in each case. Also, the Potency entry in assay [9], in assay [10], in assay [11], in assay [12], in [15] and in assay [17] was “inactive” throughout. Moreover, the Potency result in [20] was “inactive”. Moreover, in assay [3], the outcome was inactive. Moreover, the activity change, positive = activation in assay [6] (at 42.5 µM (top of the series)) was -5.39% (inactive); in assay [6] (at 92.4 µM (top of the series)), -48% (inactive). The max response in assay [14] was -3.1% (inactive) and 1.84% (inactive). The Potency result in [16] is “inactive and 95.2 nM (active)”; in assay [18], “inactive and 107 nM (active)”.

`CSc1nc(NC(C)C)nc(NC(C)C)n1`: the Potency result in assay [1], in assay [2], in [4], in assay [5], in assay [7] and in assay [8] was “inactive” throughout. Besides, the Potency entry in assay [9], in assay [11], in [12], in assay [13], in assay [15] and in [16] was “inactive” in each case. Besides, the Potency result in assay [17] and in [20] was “inactive” each time. Moreover, the compound was called inactive in [3]. Besides, the activity change, positive = activation in [6] (at 92.4 µM (top of the series)) is -11% (inactive) and -12.6% (inactive). Besides, the max response in [14] is -22.1% (inactive).

For the compound `CCCCC(C#N)(Cn1cncn1)c1ccc(Cl)cc1` (stereo not drawn), the Potency result in assay [1], in assay [2], in assay [4], in assay [7], in assay [8] and in assay [9] was “inactive” in each case. For the same compound, the Potency entry in assay [10], in [11], in assay [12], in [13], in assay [15] and in assay [16] was “inactive” in each case. Besides, the Potency entry in assay [17], in assay [18] and in assay [20] was “inactive” throughout. Also, in [3], the outcome was inactive. In addition, the Potency in assay [5] is 48.4 µM (active). For the same compound, the activity change, positive = activation in [6] (at 92.4 µM (top of the series)) is -34.1% (inactive) and -20% (inactive).

Turning to `Cc1cc(Cl)ccc1N=CN(C)C`, the Potency result in assay [1], in [2], in assay [4], in assay [5], in assay [7] and in assay [8] was “inactive” each time. Further, the Potency result in assay [9], in assay [11], in assay [12], in assay [13], in [15] and in [16] was “inactive” each time. The Potency result in [17], in assay [18], in assay [19] and in [20] was “inactive” each time. In addition, the result in [3] was inactive. Further, in assay [6] (at 92.4 µM (top of the series)), the activity change, positive = activation was -6.81% (inactive) and 2.85% (inactive). Further, the max response in assay [14] is 2.7% (inactive) and 1.16% (inactive).

As to `CC(C)Nc1nc(Cl)nc(NC(C)C)n1`, the Potency result in assay [1], in assay [2], in [4], in assay [5], in assay [7] and in assay [8] was “inactive” in each case. In addition, the Potency entry in [9], in [10], in assay [11], in assay [12], in assay [13] and in assay [15] was “inactive” each time. In addition, the Potency result in assay [16], in [17], in [18], in [19] and in assay [20] was “inactive” each time. For the same compound, the compound was classed as inactive in assay [3]. Also, the activity change, positive = activation in assay [6] (at 92.4 µM (top of the series)) is 1.71% (inactive) and -9.11% (inactive). Besides, the max response in assay [14] is -12.4% (inactive) and -17.3% (inactive).
